Measurements published in PubChem BioAssay AID1159580 (chemical genetic matrix, 2015).
“And” between values parts separate entries of the source, which are not always exact repeats. Equal entries are not always repeated. Out of some 5,500 compounds screened, about 2,000 (36%) were called active. Another 18% or so got no clear call; they are omitted. No stated cut-off is given here; in the data, active means normalized growth mostly below about 0.91 (no sharp cut-off); inconclusive means no clear call, values can overlap the other calls; inactive means mostly above about 0.92. The list shows a part of the results.

Test: chemical genetic growth profiling, strain panel (AID 1159580);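 further: tested at 20 µM; growth read once vehicle control cultures reached saturation at 30 °C; 1 = growth at the plate median or of vehicle wells; lower values mean less growth of the strain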
Settings: growth OD
[1] = S. cerevisiae deletion strains, locus YAL040C, strain CLN3, hits give low values
[2] = S. cerevisiae deletion strains, locus YER002W, strain NOP16, hits give low values
[3] = S. cerevisiae deletion strains, locus YMR307W, strain GAS1, hits give low values
[4] = S. cerevisiae deletion strains, locus YNL175C, strain NOP13, hits give low values
[5] = S. cerevisiae deletion strains, locus YNL197C, strain WHI3, hits give low values
[6] = S. cerevisiae deletion strains, locus YNL224C, strain SQS1, hits give low values
[7] = S. cerevisiae deletion strains, locus YNL322C, strain KRE1, hits give low values
[8] = S. cerevisiae deletion strains, locus YOR083W, strain WHI5 (second series), hits give low values
[9] = S. cerevisiae deletion strains, locus YPL241C, strain CIN2, hits give low values

Measured: normalized growth

COc1ccc(NC(=O)c2ccc(-c3ccc(-c4noc(C)n4)cc3C)cc2)cc1N1CCN(C)CC1
inactive: [1] 1.05 | S. cerevisiae deletion strains, locus YCL061C, strain MRC1 (second series), hits give low values 0.982 | S. cerevisiae deletion strains, locus YDR363W, strain ESC2, hits give low values 0.959 | [2] 1.01 | S. cerevisiae deletion strains, locus YJR075W, strain HOC1, hits give low values 0.974 | [3] 0.933 | S. cerevisiae deletion strains, locus YNL153C, strain GIM3, hits give low values 0.946 | [4] 1.02 | [5] 1.04 | [6] 1.01 | [7] 0.965 | [8] 0.939 | [9] 0.994

CC(=O)NCCc1c[nH]c2ccc(O)cc12
inactive: [1] 1 | S. cerevisiae deletion strains, locus YBR021W, strain FUR4, hits give low values 1.03 | S. cerevisiae deletion strains, locus YBR229C, strain ROT2, hits give low values 0.96 | S. cerevisiae deletion strains, locus YCL029C, strain bik1, hits give low values 0.98 | S. cerevisiae deletion strains, locus YDL035C, strain GPR1, hits give low values 1.01 | S. cerevisiae deletion strains, locus YDL074C, strain BRE1, hits give low values 0.953 | S. cerevisiae deletion strains, locus YDL101C, strain DUN1, hits give low values 0.977 | S. cerevisiae deletion strains, locus YDL134C, strain PPH21, hits give low values 0.993 | S. cerevisiae deletion strains, locus YDL185W, strain tfp1, hits give low values 0.983 | S. cerevisiae deletion strains, locus YDL192W, strain arf1, hits give low values 0.982 | S. cerevisiae deletion strains, locus YDR101C, strain arx1, hits give low values 0.929 | S. cerevisiae deletion strains, locus YDR150W, strain NUM1, hits give low values 1.01 | S. cerevisiae deletion strains, locus YDR162C, strain NBP2, hits give low values 0.999 | S. cerevisiae deletion strains, locus YDR318W, strain mcm21, hits give low values 0.992 | S. cerevisiae deletion strains, locus YDR388W, hits give low values 0.991 | S. cerevisiae deletion strains, locus YDR502C, strain sam2, hits give low values 0.985 | S. cerevisiae deletion strains, locus YEL061C, strain CIN8, hits give low values 0.984 | [2] 0.993 | S. cerevisiae deletion strains, locus YER110C, hits give low values 0.986 | S. cerevisiae deletion strains, locus YER155C, strain BEM2, hits give low values 0.998 | S. cerevisiae deletion strains, locus YER167W, strain BCK2, hits give low values 0.992 | S. cerevisiae deletion strains, locus YGL078C, strain dbp3, hits give low values 0.999 | S. cerevisiae deletion strains, locus YGL086W, strain mad1, hits give low values 0.962 | S. cerevisiae deletion strains, locus YGL248W, strain PDE1, hits give low values 0.98 | S. cerevisiae deletion strains, locus YGR078C, strain PAC10, hits give low values 1.01 | S. cerevisiae deletion strains, locus YGR135W, strain pre9, hits give low values 1.06 | S. cerevisiae deletion strains, locus YGR252W, strain gcn5, hits give low values 1.05 | S. cerevisiae deletion strains, locus YHR030C, strain SLT2, hits give low values 0.997 | S. cerevisiae deletion strains, locus YHR079C, strain IRE1 (second series), hits give low values 0.992 | S. cerevisiae deletion strains, locus YHR094C, strain hxt1, hits give low values 0.991 | S. cerevisiae deletion strains, locus YHR129C, strain ARP1, hits give low values 0.993 | S. cerevisiae deletion strains, locus YHR200W, strain rpn10, hits give low values 0.989 | S. cerevisiae deletion strains, locus YIL066C, strain RNR3, hits give low values 0.956 | S. cerevisiae deletion strains, locus YIL073C, strain SPO22, hits give low values 0.989 | S. cerevisiae deletion strains, locus YIL125W, strain kgd1, hits give low values 0.988 | S. cerevisiae deletion strains, locus YIR030C, strain dcg1, hits give low values 0.997 | S. cerevisiae deletion strains, locus YJL095W, strain BCK1, hits give low values 0.982 | S. cerevisiae deletion strains, locus YJL134W, strain LCB3, hits give low values 0.992 | S. cerevisiae deletion strains, locus YJL168C, strain set2, hits give low values 0.995 | S. cerevisiae deletion strains, locus YJL187C, strain SWE1 (second series), hits give low values 0.95 | S. cerevisiae deletion strains, locus YJR043C, strain POL32, hits give low values 0.99 | S. cerevisiae deletion strains, locus YKL009W, strain mrt4, hits give low values 0.978 | S. cerevisiae deletion strains, locus YKL068W, hits give low values 0.986 | S. cerevisiae deletion strains, locus YKL085W, strain MDH1 (second series), hits give low values 0.982 | S. cerevisiae deletion strains, locus YKL085W, strain MDH1, hits give low values 0.982 | S. cerevisiae deletion strains, locus YKL190W, strain CNB1, hits give low values 0.993 | S. cerevisiae deletion strains, locus YKR001C, strain vps1, hits give low values 0.978 | S. cerevisiae deletion strains, locus YLR039C, strain RIC1, hits give low values 0.95 | S. cerevisiae deletion strains, locus YLR058C, strain SHM2, hits give low values 0.982 | S. cerevisiae deletion strains, locus YLR102C, strain apc9, hits give low values 0.999 | S. cerevisiae deletion strains, locus YLR262C, strain YPT6, hits give low values 0.967 | S. cerevisiae deletion strains, locus YLR268W, strain sec22, hits give low values 0.983 | S. cerevisiae deletion strains, locus YLR330W, strain CHS5, hits give low values 0.989 | S. cerevisiae deletion strains, locus YLR342W, strain FKS1 (second series), hits give low values 1.07 | S. cerevisiae deletion strains, locus YLR371W, strain rom2, hits give low values 1.02 | S. cerevisiae deletion strains, locus YLR418C, strain cdc73, hits give low values 1.05 | S. cerevisiae deletion strains, locus YML016C, strain PPZ1, hits give low values 0.992 | S. cerevisiae deletion strains, locus YML032C, strain rad52, hits give low values 0.978 | S. cerevisiae deletion strains, locus YML124C, strain tub3, hits give low values 0.995 | S. cerevisiae deletion strains, locus YMR078C, strain ctf18, hits give low values 0.99 | S. cerevisiae deletion strains, locus YMR223W, strain ubp8, hits give low values 1.03 | S. cerevisiae deletion strains, locus YMR263W, strain SAP30, hits give low values 1 and 0.976 | [3] 1.05 | S. cerevisiae deletion strains, locus YNL067W, strain RPL9B, hits give low values 0.959 | S. cerevisiae deletion strains, locus YNL128W, strain TEP1, hits give low values 1.01 | [4] 1.01 | [5] 1.01 | [6] 1.02 | S. cerevisiae deletion strains, locus YNL233W, strain BNI4, hits give low values 0.966 | S. cerevisiae deletion strains, locus YNL250W, strain rad50, hits give low values 0.967 | S. cerevisiae deletion strains, locus YNL271C, strain bni1, hits give low values 0.982 | S. cerevisiae deletion strains, locus YNL298W, strain CLA4, hits give low values 1 | S. cerevisiae deletion strains, locus YNL307C, strain MCK1, hits give low values 0.987 | [7] 1.02 and 0.994 | S. cerevisiae deletion strains, locus YNR052C, strain pop2, hits give low values 0.996 | S. cerevisiae deletion strains, locus YOL006C, strain TOP1, hits give low values 0.933 | S. cerevisiae deletion strains, locus YOL012C, strain htz1 1.04 | S. cerevisiae deletion strains, locus YOL147C, strain pex11, hits give low values 0.993 | S. cerevisiae deletion strains, locus YOR061W, strain CKA2, hits give low values 0.963 | S. cerevisiae deletion strains, locus YOR069W, strain VPS5, hits give low values 0.997 | [8] 1.01 | S. cerevisiae deletion strains, locus YOR136W, strain idh2, hits give low values 0.989 | S. cerevisiae deletion strains, locus YOR144C, strain elg1, hits give low values 0.994 | S. cerevisiae deletion strains, locus YOR184W, strain ser1, hits give low values 1 | S. cerevisiae deletion strains, locus YOR316C, strain cot1, hits give low values 0.986 | [9] 1.01 and 0.993 | S. cerevisiae deletion strains, locus YPR119W, strain clb2, hits give low values 0.988 | S. cerevisiae deletion strains, locus YPR141C, strain kar3, hits give low values 0.981 | S. cerevisiae deletion strains, locus YPR163C, strain tif3, hits give low values 0.986 | S. cerevisiae deletion strains, locus YPR167C, strain met16, hits give low values 0.992 | S. cerevisiae deletion strains, strain wtn01, hits give low values 1 | S. cerevisiae strains, strain wild type, hits give low values 0.987
